Results as given in PubChem BioAssay AID435000 (NMMLSC, 2010).
This is one part of the list. Values without a mark were called inactive.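 Rule for the calls: active = fluorescence response below 15%; inactive = the rest.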

Test: yeast superoxide dye artefact check – S. cerevisiae BY4741, flow cytometry, artefact control for yeast caloric restriction mimetic project (AID 435000);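 note: percent of the mean fluorescence averaged over all compound wells on the plate; lower means stronger quenching of DHE signal or ROS scavenging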
Conditions: S. cerevisiae BY4741, DHE fluorescence, at 10 µM, active compounds read low

| SMILES | fluorescence response |
| --- | --- |
| CN1CCN(C(=S)SCC(=O)Nc2ccc(Cl)cc2C(=O)c2ccccc2)CC1 | 104% |
| C[C@]12CCC3C(CC[C@H]4C[C@@H](O)CC[C@]34C)C1C[C@@H](O)[C@H]2O (some centres not stated) | 99% |
